Laboratory results: PMC5540273 (PLoS ONE, 2017)
Read-outs that look alike come from different tables or passages of the source.

Legend:
FGFR1 = conditions: concentration: 1 μM, replicates: in singlicate; n = 1
FGFR2 = conditions: concentration: 1 μM, replicates: in singlicate; n = 1
FGFR3 = conditions: concentration: 1 μM, replicates: in singlicate; n = 1
FGFR4 = conditions: concentration: 1 μM, replicates: in singlicate; n = 1
FGR = conditions: concentration: 1 μM, replicates: in singlicate; n = 1
FLT1 = conditions: concentration: 1 μM, replicates: in singlicate; n = 1
FLT3-autoinhibited = conditions: concentration: 1 μM, replicates: in singlicate; n = 1
FLT3 = conditions: concentration: 1 μM, replicates: in singlicate; n = 1
FLT4 = conditions: concentration: 1 μM, replicates: in singlicate; n = 1
FRK = conditions: concentration: 1 μM, replicates: in singlicate; n = 1
FYN = conditions: concentration: 1 μM, replicates: in singlicate; n = 1
GAK = conditions: concentration: 1 μM, replicates: in singlicate; n = 1
GCN2(Kin.Dom.2,S808G) = test system: T1, GCN2(Kin.Dom.2,S808G); conditions: concentration: 1 μM, replicates: in singlicate; n = 1
T1 construct: gene EIF2AK4

GRK1 = conditions: concentration: 1 μM, replicates: in singlicate; n = 1
GRK2 = test system: T2, GRK2; conditions: concentration: 1 μM, replicates: in singlicate; n = 1
T2 construct: gene ADRBK1

GRK3 = test system: T3, GRK3; conditions: concentration: 1 μM, replicates: in singlicate; n = 1
T3 construct: gene ADRBK2

GRK4 = conditions: concentration: 1 μM, replicates: in singlicate; n = 1
GRK7 = conditions: concentration: 1 μM, replicates: in singlicate; n = 1
GSK3A = conditions: concentration: 1 μM, replicates: in singlicate; n = 1
GSK3B = conditions: n = 1
[1] = concentration: 1 μM, replicates: in singlicate
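Note: KINOMEscan kinase panel screen.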

For Cc1ccc(F)c(C(=O)Nc2cccc(-c3nn4ccccc4c3-c3ccnc(Nc4cccc(F)c4)n3)c2)c1F [GSK361061], the “%Inh” value (FGFR1) was 19%, the “%Inh” value (FGFR2) was 0% and the “%Inh” value (FGFR3) was 21%. The “%Inh” value (FGFR4) was 11%, the “%Inh” value (FGR) was 91.4% and the “%Inh” value (FLT1) was 94.5%. The “%Inh” value (FLT3-autoinhibited) was 0%, the “%Inh” value (FLT3) was 78% and the “%Inh” value (FLT4) was 82%. For the same molecule, the “%Inh” value (FRK) was 86%, the “%Inh” value (FYN) was 58% and the “%Inh” value (GAK) was 52%. For the same molecule, the “%Inh” value (GCN2(Kin.Dom.2,S808G)) was 11%, the “%Inh” value (GRK1) was 0% and the “%Inh” value (GRK2) was 0%. For the same molecule, the “%Inh” value (GRK3) was 0%, the “%Inh” value (GRK4) was 25% and the “%Inh” value (GRK7) was 0%. The “%Inh” value (GSK3A) was 12% and the “%Inh” value (GSK3B; [1]) was 21%.

O=C(Nc1cccc(-c2nn3ccccc3c2-c2ccnc(Nc3cccc(F)c3)n2)c1)c1c(F)ccc(F)c1Cl [GSK357952] was tested, and the “%Inh” value (FGFR1) was 14%, the “%Inh” value (FGFR2) was 0% and the “%Inh” value (FGFR3) was 19%. For the same molecule, the “%Inh” value (FGFR4) was 0%, the “%Inh” value (FGR) was 97.1% and the “%Inh” value (FLT1) was 89%. The “%Inh” value (FLT3-autoinhibited) was 15%, the “%Inh” value (FLT3) was 51% and the “%Inh” value (FLT4) was 38%. The “%Inh” value (FRK) was 76%, the “%Inh” value (FYN) was 66% and the “%Inh” value (GAK) was 14%. For the same molecule, the “%Inh” value (GCN2(Kin.Dom.2,S808G)) was 1%, the “%Inh” value (GRK1) was 5% and the “%Inh” value (GRK2) was 0%. For the same molecule, the “%Inh” value (GRK3) was 0%, the “%Inh” value (GRK4) was 5% and the “%Inh” value (GRK7) was 0%. For the same molecule, the “%Inh” value (GSK3A) was 0% and the “%Inh” value (GSK3B; [1]) was 6%.

COc1cc(Nc2nccc(N3CCC(NC(=O)Nc4cccc(C(C)=O)c4)C3)n2)cc(OC)c1OC (centres unmarked) [GSK1379753] was tested, and the “%Inh” value (FGFR1) was 3%, the “%Inh” value (FGFR2) was 0% and the “%Inh” value (FGFR3) was 9%. For the same molecule, the “%Inh” value (FGFR4) was 14%, the “%Inh” value (FGR) was 14% and the “%Inh” value (FLT1) was 19%. The “%Inh” value (FLT3-autoinhibited) was 0%, the “%Inh” value (FLT3) was 63% and the “%Inh” value (FLT4) was 6%. For the same molecule, the “%Inh” value (FRK) was 0%, the “%Inh” value (FYN) was 40% and the “%Inh” value (GAK) was 34%. For the same molecule, the “%Inh” value (GCN2(Kin.Dom.2,S808G)) was 0%, the “%Inh” value (GRK1) was 2% and the “%Inh” value (GRK2) was 0%. The “%Inh” value (GRK3) was 16%, the “%Inh” value (GRK4) was 0% and the “%Inh” value (GRK7) was 0%. The “%Inh” value (GSK3A) was 0% and the “%Inh” value (GSK3B; [1]) was 1%.

Nc1n[nH]c2cnc(-c3ccccc3)cc12 [SB-642124] was tested, and the “%Inh” value (FGFR1) was 2%, the “%Inh” value (FGFR2) was 35% and the “%Inh” value (FGFR3) was 16%. For the same molecule, the “%Inh” value (FGFR4) was 13%, the “%Inh” value (FGR) was 32% and the “%Inh” value (FLT1) was 0%. For the same molecule, the “%Inh” value (FLT3-autoinhibited) was 0%, the “%Inh” value (FLT3) was 0% and the “%Inh” value (FLT4) was 8%. For the same molecule, the “%Inh” value (FRK) was 10%, the “%Inh” value (FYN) was 25% and the “%Inh” value (GAK) was 13%. For the same molecule, the “%Inh” value (GCN2(Kin.Dom.2,S808G)) was 11%, the “%Inh” value (GRK1) was 0% and the “%Inh” value (GRK2) was 0%. The “%Inh” value (GRK3) was 42%, the “%Inh” value (GRK4) was 10% and the “%Inh” value (GRK7) was 0%. For the same molecule, the “%Inh” value (GSK3A) was 40% and the “%Inh” value (GSK3B; 1 µM) was 25%.

In the case of CCc1ccc(-c2ccc3c(c2)-c2c(cnn2C)S(=O)(=O)N3C)cc1, the “%Inh” value (FGFR1) is reported as 3%, the “%Inh” value (FGFR2) is reported as 0% and the “%Inh” value (FGFR3) is reported as 0%. The “%Inh” value (FGFR4) was 0%, the “%Inh” value (FGR) was 0% and the “%Inh” value (FLT1) was 0%. For the same molecule, the “%Inh” value (FLT3-autoinhibited) was 9%, the “%Inh” value (FLT3) was 0% and the “%Inh” value (FLT4) was 0%. The “%Inh” value (FRK) was 0%, the “%Inh” value (FYN) was 3% and the “%Inh” value (GAK) was 8%. The “%Inh” value (GCN2(Kin.Dom.2,S808G)) was 16%, the “%Inh” value (GRK1) was 11% and the “%Inh” value (GRK2) was 0%. For the same molecule, the “%Inh” value (GRK3) was 0%, the “%Inh” value (GRK4) was 16% and the “%Inh” value (GRK7) was 0%. For the same molecule, the “%Inh” value (GSK3A) was 0% and the “%Inh” value (GSK3B; [1]) was 13%.

With CN1CCN(CCCNc2nccc(-c3c(-c4ccc(F)cc4)nn4cc(C(F)(F)F)ccc34)n2)CC1 [GW621581] the “%Inh” value (FGFR1) was 25%, the “%Inh” value (FGFR2) was 0% and the “%Inh” value (FGFR3) was 0%. The “%Inh” value (FGFR4) was 0%, the “%Inh” value (FGR) was 6% and the “%Inh” value (FLT1) was 33%. For the same molecule, the “%Inh” value (FLT3-autoinhibited) was 0%, the “%Inh” value (FLT3) was 0% and the “%Inh” value (FLT4) was 16%. The “%Inh” value (FRK) was 5%, the “%Inh” value (FYN) was 0% and the “%Inh” value (GAK) was 78%. The “%Inh” value (GCN2(Kin.Dom.2,S808G)) was 4%, the “%Inh” value (GRK1) was 0% and the “%Inh” value (GRK2) was 4%. The “%Inh” value (GRK3) was 0%, the “%Inh” value (GRK4) was 8% and the “%Inh” value (GRK7) was 0%. The “%Inh” value (GSK3A) was 25% and the “%Inh” value (GSK3B; [1]) was 3%.

CC(C)(C)c1ccc2nccc(Nc3cccc(O)c3)c2c1 [GW856795] was tested, and the “%Inh” value (FGFR1) was 0%, the “%Inh” value (FGFR2) was 0% and the “%Inh” value (FGFR3) was 0%. The “%Inh” value (FGFR4) was 0%, the “%Inh” value (FGR) was 54% and the “%Inh” value (FLT1) was 0%. For the same molecule, the “%Inh” value (FLT3-autoinhibited) was 64%, the “%Inh” value (FLT3) was 10% and the “%Inh” value (FLT4) was 0%. The “%Inh” value (FRK) was 84%, the “%Inh” value (FYN) was 71% and the “%Inh” value (GAK) was 62%. The “%Inh” value (GCN2(Kin.Dom.2,S808G)) was 15%, the “%Inh” value (GRK1) was 9% and the “%Inh” value (GRK2) was 39%. For the same molecule, the “%Inh” value (GRK3) was 0%, the “%Inh” value (GRK4) was 16% and the “%Inh” value (GRK7) was 17%. The “%Inh” value (GSK3A) was 0% and the “%Inh” value (GSK3B; [1]) was 9%.

In the case of CN1CCN(Cc2cccc(-c3ccc4c(Nc5ccc(Oc6ccccc6)cc5)ccnc4c3)c2)CC1 [GW578342], the “%Inh” value (FGFR1) is reported as 22%, the “%Inh” value (FGFR2) is reported as 0% and the “%Inh” value (FGFR3) is reported as 17%. The “%Inh” value (FGFR4) was 0%, the “%Inh” value (FGR) was 92.4% and the “%Inh” value (FLT1) was 45%. For the same molecule, the “%Inh” value (FLT3-autoinhibited) was 36%, the “%Inh” value (FLT3) was 93.2% and the “%Inh” value (FLT4) was 43%. The “%Inh” value (FRK) was 19%, the “%Inh” value (FYN) was 83% and the “%Inh” value (GAK) was 3%. The “%Inh” value (GCN2(Kin.Dom.2,S808G)) was 0%, the “%Inh” value (GRK1) was 1% and the “%Inh” value (GRK2) was 2%. For the same molecule, the “%Inh” value (GRK3) was 37%, the “%Inh” value (GRK4) was 0% and the “%Inh” value (GRK7) was 0%. The “%Inh” value (GSK3A) was 16% and the “%Inh” value (GSK3B; [1]) was 0%.

In the case of Cl.Cl.NCC(NC(=O)c1cc(-c2ccccc2)c(-c2ccnc3[nH]ccc23)s1)c1ccccc1 (centres unmarked) [GSK1321561], the “%Inh” value (FGFR1) is reported as 15%, the “%Inh” value (FGFR2) is reported as 14% and the “%Inh” value (FGFR3) is reported as 19%. The “%Inh” value (FGFR4) was 0%, the “%Inh” value (FGR) was 35% and the “%Inh” value (FLT1) was 10%. For the same molecule, the “%Inh” value (FLT3-autoinhibited) was 0%, the “%Inh” value (FLT3) was 0% and the “%Inh” value (FLT4) was 2%. For the same molecule, the “%Inh” value (FRK) was 72%, the “%Inh” value (FYN) was 59% and the “%Inh” value (GAK) was 86%. For the same molecule, the “%Inh” value (GCN2(Kin.Dom.2,S808G)) was 0%, the “%Inh” value (GRK1) was 9% and the “%Inh” value (GRK2) was 0%. For the same molecule, the “%Inh” value (GRK3) was 15%, the “%Inh” value (GRK4) was 0% and the “%Inh” value (GRK7) was 25%. The “%Inh” value (GSK3A) was 31% and the “%Inh” value (GSK3B; [1]) was 26%.

In the case of COc1cc(Nc2nccc(-c3c(-c4cccc(NC(=O)c5c(F)cccc5F)c4)nn4ccccc34)n2)cc(OC)c1OC [GSK323521], the “%Inh” value (FGFR1) is reported as 17%, the “%Inh” value (FGFR2) is reported as 0% and the “%Inh” value (FGFR3) is reported as 12%. For the same molecule, the “%Inh” value (FGFR4) was 0%, the “%Inh” value (FGR) was 27% and the “%Inh” value (FLT1) was 41%. For the same molecule, the “%Inh” value (FLT3-autoinhibited) was 0%, the “%Inh” value (FLT3) was 98.4% and the “%Inh” value (FLT4) was 20%. For the same molecule, the “%Inh” value (FRK) was 11%, the “%Inh” value (FYN) was 23% and the “%Inh” value (GAK) was 28%. The “%Inh” value (GCN2(Kin.Dom.2,S808G)) was 29%, the “%Inh” value (GRK1) was 13% and the “%Inh” value (GRK2) was 0%. For the same molecule, the “%Inh” value (GRK3) was 0%, the “%Inh” value (GRK4) was 16% and the “%Inh” value (GRK7) was 0%. For the same molecule, the “%Inh” value (GSK3A) was 0% and the “%Inh” value (GSK3B; [1]) was 23%.
